# D2 ag-1: HTS Assay for Allosteric Agonists of the Human D2 Dopamine Receptor: Primary Screen for Agonists; activation, % at 2 µM; 340,000 tested, 0.53% active; HEK293 T-REx D2 cells, calcium flux agonist mode; AID 485358, 2010; D(2) dopamine receptor (Homo sapiens), P14416;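 active = activation over 3 SD above normal in the single-dose calcium agonist read, cut at about 30% in these data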; note: 0% is about no effect
# Target sequence (P14416 whole entry, looked up): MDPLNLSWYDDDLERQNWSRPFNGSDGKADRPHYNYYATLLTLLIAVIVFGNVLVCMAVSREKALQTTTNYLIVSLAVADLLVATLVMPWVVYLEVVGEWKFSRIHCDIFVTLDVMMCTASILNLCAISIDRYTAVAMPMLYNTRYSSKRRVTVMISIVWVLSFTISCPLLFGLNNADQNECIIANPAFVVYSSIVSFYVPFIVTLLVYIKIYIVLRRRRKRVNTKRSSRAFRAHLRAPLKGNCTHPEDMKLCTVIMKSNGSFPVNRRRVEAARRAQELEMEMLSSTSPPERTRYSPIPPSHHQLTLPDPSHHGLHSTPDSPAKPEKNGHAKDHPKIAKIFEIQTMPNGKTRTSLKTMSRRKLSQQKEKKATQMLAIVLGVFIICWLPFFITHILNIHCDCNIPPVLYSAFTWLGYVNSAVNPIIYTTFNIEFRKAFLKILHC
#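 Calcium-flux readout, 1 cycle/sec over 180 s following compound pin transfer, in inducible HEK293 Trex D2 cells (force-coupled); dopamine controls included. Positive calcium responses during this window marked compounds as potential agonists.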
# D2 antagonist: HTS Assay for Allosteric Antagonists of the Human D2 Dopamine Receptor: Primary Screen for Antagonists; D(2) dopamine receptor (Homo sapiens), P14416; AID 485344, 2010; 340,000 tested, 2% active; inhibition, % at 10 µM; HEK293 TREx D2 cells, calcium flux, dopamine EC80; in the data active = inhibition above about 30%; inactive = below that, where a call was filed; note: 0% is about no effect
#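 Cells plated overnight at 30 C with tetracycline; no-wash calcium dye, 30–90 min RT; 10 s baseline; compound pinned; 180 s read; EC80 dopamine added; another 180 s read.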
# D2 ag-2: Beta-Arrestin HTS for Positive Allosteric Modulators of the Human D2 Dopamine Receptor: Agonists | DiscoveRx PathHunter D2 beta-arrestin, luminescence, 90 min; 100% = 57 uM dopamine signal | activation, % (test concentration not listed) | 360,000 tested, 0.084% active; in the data active = activation above about 40%
#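 DiscoveRx PathHunter D2 beta-arrestin cells (2,100/well) attached overnight, then compound-stimulated 90 min at 37 C in HBSS/10 mM HEPES/0.1% Tween-20 buffer; beta-galactosidase complementation read by luminescence after 1 h at ambient temperature. Dopamine 57 uM final (EC100) as control.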
# D2 PAM-1: Beta-Arrestin HTS for Positive Allosteric Modulators of the Human D2 Dopamine Receptor: Potentiators; D(2) dopamine receptor (Homo sapiens), P14416; DiscoveRx D2 beta-arrestin cells, luminescence, 90 min; 100% = 57 uM dopamine signal; potentiation, % (test concentration not listed); 360,000 tested, 0.23% active; AID 624464, 2012; in the data active = potentiation above about 50%
#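 PathHunter D2 cells, attached overnight at 37 deg C, received compound in DMSO plus dopamine at EC20 (50 nM final) for 90 min at 37 deg C. Beta-arrestin recruitment was read as luminescence after 1 h with detection reagent at ambient temperature.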
# D2 PAM-2: HTS Assay for Positive Allosteric Modulators of the Human D2 Dopamine Receptor: Primary Screen for Potentiators | D(2) dopamine receptor (Homo sapiens), P14416 | potentiation, % at 10 µM | HEK293 T-REx D2, calcium flux, EC20 dopamine potentiation | 340,000 tested, 0.34% active;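 active = potentiation over 3 SD above the plate norm, cut at about 30% in these data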; note: 0% is about no effect
#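 Cells plated with tetracycline inducer and held overnight at 30 C; calcium dye loaded 30–90 min at room temperature; baseline taken, compound added and read 180 s; EC20 dopamine then added and read 180 s.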
# Numbers without * were called inactive; u = inconclusive; x = no result given. An excerpt weighted towards active compounds, which were near 2.4% of everything screened.
SMILES,D2 ag-1,D2 antagonist,D2 ag-2,D2 PAM-1,D2 PAM-2
C1COC(NC(C2CC2)C2CC2)=N1,1.7,36.2*,0.4,-8.8,-4.2
COc1ccc(-n2c(CN3CCN(c4ccccn4)CC3)nc3ccc([N+](=O)[O-])cc3c2=O)c(OC)c1,35.9*,6.3,-0.1,-7.6,-6.4
CC(CNC(=O)CN1C(=O)NC2(CCCCC2)C1=O)c1ccccc1 (stereo not drawn),-0.5,-12.3,0.2,-2.8,13.5
COc1ccc(OC)c(/C=N/NC(=O)CCCC(=O)Nc2cccc(Br)c2)c1,1.4,68.5*,-2.0,-11.7,-4.4
COc1ccc(OC)c(NC(=O)c2nnn(CC(=O)Nc3ccc(C(C)C)cc3)c2N)c1,x,x,x,x,4.3
Cc1c(C(Nc2ccccn2)c2ccc(Cl)cc2)c(=O)n(-c2ccccc2)n1C (stereo not drawn),0.3,-0.3,0.5,7.2,25.5
Cc1ccc(C)c(NC(=O)COC(=O)CC2CC3CCC2C3)c1 (stereo not drawn),x,x,-1.0,-6.2,x
C#Cc1ccc(CN2CCC(Oc3ccc(C(=O)NCc4ccccn4)cc3)CC2)cc1,-0.2,36.4*,-3.0,-31.4,-18.5
COc1cccc(C2=NOC(C(=O)Nc3ccc4c(c3)OCO4)C2)c1OC (stereo not drawn),0.1,59.8*,0.8,-15.6,-24.9
Cc1cn2c(=O)cc(COC(=O)COc3ccc(C)c(C)c3)nc2s1,0.2,x,x,x,11.4
Cc1ccc(C(=O)COC(=O)CSc2cccc3cccnc23)c(C)c1,x,x,-5.2,57.2*,x
CCn1c(C)cc(C(=O)CSc2nnnn2C2CCCC2)c1C,-0.3,30.4*,-1.5,-15.7,-3.6
CC1CN(C(=O)N2CCC(C(=O)NCc3ccccc3F)CC2)c2cc(Cl)ccc2O1 (stereo not drawn),0.3,x,x,x,6.5
C/C(CC(=O)N1CCN(C=O)CC1)=N\NC(=O)c1cc2ccccc2cc1O,0.1,7.2,-5.6,51.0*,-10.1
CS(=O)(=O)N(Cc1ccccc1)c1ccc(C(=O)Nc2ccc(Cl)cc2)cc1,0.6,x,x,x,-4.1
COCc1cc(C)nc2sc3c(=O)n(-c4cc(C)ccc4C)nnc3c12,-0.3,x,x,x,7.4
Cc1ccc(OCCCN(C)C)c(Br)c1,-0.3,37.4*,-2.0,-18.5,8.3
CCN(C(=O)COC(=O)CCc1ccc(OC)cc1)c1c(N)n(Cc2ccccc2)c(=O)[nH]c1=O,0.1,33.8*,0.1,10.7,6.3
O=[N+]([O-])c1ccc(S(=O)(=O)c2ccccc2)nc1,-0.2,-8.3,48.3*,-65.0,0.6
COc1ccccc1C(=O)NCC(=O)N/N=C/c1cccc(Cl)c1,x,x,-2.5,-2.4,x
CC(C)c1nnc(NC(=O)CCC(=O)Nc2ccc(Cl)cc2)s1,-0.2,40.6*,-2.1,-36.6,-27.4
Cc1ccc(C)c(NC(=O)CN(C)C(=O)c2ccccc2OCc2ccccc2Cl)c1,-0.9,4.8,-7.1,3.6,6.1
CCCC(=O)Nc1ccc2oc(-c3cccnc3)nc2c1,-0.8,31.9*,-2.5,u,13.2
O=C(Cn1c(-c2cccs2)cc2ccccc21)NCCCN1CCN(c2ccc(F)cc2)CC1,-0.5,x,x,x,-11.7
Cc1nc(-c2ccccc2)sc1CCNS(=O)(=O)c1ccc(Br)cc1,-2.6,x,x,x,-0.9
SMILES,D2 ag-1,D2 antagonist,D2 ag-2,D2 PAM-1,D2 PAM-2
O=C(c1ccccc1)N1CCCCCC1,0.3,-5.4,-2.2,-14.4,-4.7
CCCn1cc(S(=O)(=O)CC(=O)Nc2ccc(OC)cc2OC)c2ccccc21,-0.6,4.4,8.9,68.1*,-2.0
COCC1CCCN(Cc2cn(-c3ccccc3F)nc2-c2cc(C)sc2C)C1 (stereo not drawn),2.5,41.0*,-4.0,-18.8,-16.9
O=C(NCC(c1ccco1)N1CCCC1)c1cn(Cc2ccccc2)nc1-c1ccccc1 (stereo not drawn),-0.1,-5.9,0.4,-22.6,-4.6
O=c1c(/C=C(\O)c2ccc(F)cc2)nc2ccccc2n1-c1ccccc1,44.0*,4.2,-7.2,-16.3,-9.9
COCCn1ccc2c(OCC(=O)Nc3cccc(C(F)(F)F)c3)cccc2c1=O,0.3,x,x,x,-5.0
CCOc1ccccc1-c1nc(CN2CCCN(C(=O)c3ccco3)CC2)c(C)o1,-1.1,32.8*,-6.4,-51.3,-24.1
CSCCC(NC(=O)c1ccccc1)C(=O)N/N=C(\C)Cc1ccccc1 (stereo not drawn),0.6,-4.8,-0.8,-16.1,18.0
Cc1cc(NC(=O)N2CCC(CN3CCOCC3)CC2)ccc1Br,-0.7,x,x,x,2.1
Nc1nnc(-c2ccccc2F)s1,1.0,44.9*,-2.2,-5.0,10.9
Cc1cc(Nc2ccc(Cl)cc2)n2ncnc2n1,0.4,-2.6,-1.9,-3.6,5.3
CCNc1c2c3c(cccc3n(C)c1=O)C(=O)c1ccccc1-2,112.1*,21.4,-0.3,-4.6,-8.8
CC(C)c1ccc(NC(=O)Cn2cc(S(=O)(=O)Cc3cccc(Cl)c3)c3ccccc32)cc1,1.1,x,x,x,-12.2
COc1ccccc1-n1c(SCC(=O)Nc2nnc(C)s2)nc2c(c1=O)SCC2,0.9,6.3,1.0,0.0,30.6*
COc1ccc(C)cc1NC(=S)NC(C)c1ccc(OC)c(OC)c1 (stereo not drawn),1.2,-10.5,-0.3,53.1*,-2.0
Cc1cc(NC(=O)C(C)Sc2nc(-c3cccs3)nc3ccccc23)no1 (stereo not drawn),1.1,10.3,0.5,-9.2,32.2*
CN(C)CCN(C)C1CN(C2CCCC2)S(=O)(=O)C1 (stereo not drawn),x,x,-3.5,-3.8,x
COc1cc2[nH]c(=O)n(CCCC(=O)N3CC=C(c4ccccc4)CC3)c(=O)c2cc1OC,0.7,2.9,-2.7,-1.3,3.7
CCN1CCN(c2cc(C)c3cc(NC(=S)NCCCN4CCc5ccccc5C4)ccc3n2)CC1,0.6,52.6*,-2.9,-14.5,-32.0
COc1ccc(CNC(=O)C2=C(C)C(=O)OC23CCN(C(C)=O)CC3)cc1,1.3,x,x,x,4.1
N#Cc1c(NCCN)nc(NCc2ccccc2)c2c1CCN(Cc1ccccc1)C2,x,x,-1.1,2.3,x
COc1cc(C(C)=O)ccc1OCCCN1CCC(Cc2ccccc2)CC1,-1.9,34.6*,-1.8,-11.1,7.5

# Screening data deposited in PubChem BioAssay by National Center for Advancing Translational Sciences (NCATS).
